# Measurements published in PubChem BioAssay (Tox21).
# Records with an inconclusive call do not appear. Where a call stands in place of a potency, no number is given. Values without a mark were called inactive. Calls of active or inactive are those of the source. The call rests on the fitted dose curve; in most records, active means well fitted curve in the direction sought with a large enough effect in the repeat runs; inconclusive means weak or mixed curves; inactive means no such curve, though single readings can be large; an effect the other way counts as inactive or inconclusive.
# Key:
# [1] = target: Cytochrome P450 1A2 (Homo sapiens) (UniProt P05177); test: Cytochrome P450 Family 1 Subfamily A Member 2 (CYP1A2) small molecule antagonists: luciferase reporter qHTS assay (AID 1671199); on activity change, negative = inhibition: series mostly up to about 120 µM
# How it was run: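 P450-Glo CYP1A2 enzyme–proluciferin substrate mix with compound 10 min at room temperature, then NADPH regeneration 1 h at room temperature. Luciferin detection reagent added, luminescence read after 20 min; furafylline positive control.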
# [2] = target: Cytochrome P450 3A4 (Homo sapiens) (UniProt P08684); test: Cytochrome P450 Family 3 Subfamily A Member 4 (CYP3A4) small molecule antagonists: luciferase reporter qHTS assay (AID 1671201); on activity change, negative = inhibition: series mostly up to about 120 µM
# How it was run: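 Proluciferin-to-luciferin conversion by CYP3A4, NADPH-regenerated, 1 h RT; luminescence read as RLU. Ketoconazole as control.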
# [3] = target: Voltage-gated inwardly rectifying potassium channel KCNH2 (Homo sapiens) (UniProt Q12809); test: Human Ether-a-go-go-Related Gene (hERG) channel small molecule antagonists: fluorescence cell-based qHTS assay (AID 1671200);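 on activity change, negative = inhibition: hERG-expressing U2OS cells given a thallium stimulus after FluxOR II dye loading; series mostly up to about 77 µM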
# How it was run: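 Kinetic two-minute fluorescence traces, sampled at 1 s, were collected following thallium stimulus of U2OS cells (1000 per well) that had been cultured overnight at 37 C and loaded with FluxOR II.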
# Further: nearly all actives have a fitted effect of over 50% in size.
# Potency means the concentration at half of the fitted maximal effect.
# Chain of Cytochrome P450 3A4 (Homo sapiens) (P08684 whole entry, looked up): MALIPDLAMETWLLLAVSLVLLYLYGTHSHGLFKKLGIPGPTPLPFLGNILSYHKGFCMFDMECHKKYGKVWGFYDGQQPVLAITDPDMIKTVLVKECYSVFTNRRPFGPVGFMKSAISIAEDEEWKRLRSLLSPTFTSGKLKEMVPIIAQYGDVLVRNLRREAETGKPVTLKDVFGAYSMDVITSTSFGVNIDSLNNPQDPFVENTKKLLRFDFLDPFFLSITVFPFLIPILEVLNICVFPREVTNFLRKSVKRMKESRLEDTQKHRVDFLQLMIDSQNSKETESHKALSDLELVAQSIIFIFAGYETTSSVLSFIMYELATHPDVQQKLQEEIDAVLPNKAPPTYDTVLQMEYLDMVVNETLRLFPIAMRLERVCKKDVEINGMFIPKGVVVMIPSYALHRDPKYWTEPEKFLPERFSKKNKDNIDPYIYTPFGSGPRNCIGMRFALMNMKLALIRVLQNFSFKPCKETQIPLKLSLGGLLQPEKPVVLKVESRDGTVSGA
# Chain of Voltage-gated inwardly rectifying potassium channel KCNH2 (Homo sapiens) (Q12809 whole entry, looked up): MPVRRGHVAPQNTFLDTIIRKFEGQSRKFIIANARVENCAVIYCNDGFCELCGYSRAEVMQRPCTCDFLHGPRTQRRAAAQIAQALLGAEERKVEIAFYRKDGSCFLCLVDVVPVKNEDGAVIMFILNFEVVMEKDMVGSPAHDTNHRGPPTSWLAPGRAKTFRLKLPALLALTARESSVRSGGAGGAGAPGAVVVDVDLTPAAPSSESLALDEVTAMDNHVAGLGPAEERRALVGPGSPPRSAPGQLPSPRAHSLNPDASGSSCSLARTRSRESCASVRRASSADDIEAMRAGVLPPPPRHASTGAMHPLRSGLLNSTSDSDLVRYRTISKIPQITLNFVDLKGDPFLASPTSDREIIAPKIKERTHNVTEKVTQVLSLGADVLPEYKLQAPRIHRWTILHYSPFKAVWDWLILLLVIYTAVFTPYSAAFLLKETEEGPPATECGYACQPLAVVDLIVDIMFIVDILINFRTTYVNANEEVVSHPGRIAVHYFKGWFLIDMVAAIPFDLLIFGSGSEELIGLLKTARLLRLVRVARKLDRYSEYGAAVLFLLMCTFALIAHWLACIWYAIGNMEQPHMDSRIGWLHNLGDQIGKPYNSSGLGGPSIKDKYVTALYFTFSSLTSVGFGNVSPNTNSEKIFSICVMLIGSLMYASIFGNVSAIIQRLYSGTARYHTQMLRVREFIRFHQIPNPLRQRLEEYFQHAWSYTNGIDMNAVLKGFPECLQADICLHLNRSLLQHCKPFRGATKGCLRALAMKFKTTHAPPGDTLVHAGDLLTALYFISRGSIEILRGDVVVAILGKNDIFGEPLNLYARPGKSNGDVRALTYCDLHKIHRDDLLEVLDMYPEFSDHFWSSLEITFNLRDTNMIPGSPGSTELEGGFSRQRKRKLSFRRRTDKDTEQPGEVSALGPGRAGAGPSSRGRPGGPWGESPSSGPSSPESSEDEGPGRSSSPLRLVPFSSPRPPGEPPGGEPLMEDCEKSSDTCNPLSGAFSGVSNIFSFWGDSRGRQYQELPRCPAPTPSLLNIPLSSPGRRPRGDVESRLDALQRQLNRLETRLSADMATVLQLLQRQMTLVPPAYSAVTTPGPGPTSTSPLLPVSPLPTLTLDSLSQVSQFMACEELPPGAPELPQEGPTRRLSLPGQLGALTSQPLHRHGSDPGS
# Chain of Cytochrome P450 1A2 (Homo sapiens) (P05177 whole entry, looked up): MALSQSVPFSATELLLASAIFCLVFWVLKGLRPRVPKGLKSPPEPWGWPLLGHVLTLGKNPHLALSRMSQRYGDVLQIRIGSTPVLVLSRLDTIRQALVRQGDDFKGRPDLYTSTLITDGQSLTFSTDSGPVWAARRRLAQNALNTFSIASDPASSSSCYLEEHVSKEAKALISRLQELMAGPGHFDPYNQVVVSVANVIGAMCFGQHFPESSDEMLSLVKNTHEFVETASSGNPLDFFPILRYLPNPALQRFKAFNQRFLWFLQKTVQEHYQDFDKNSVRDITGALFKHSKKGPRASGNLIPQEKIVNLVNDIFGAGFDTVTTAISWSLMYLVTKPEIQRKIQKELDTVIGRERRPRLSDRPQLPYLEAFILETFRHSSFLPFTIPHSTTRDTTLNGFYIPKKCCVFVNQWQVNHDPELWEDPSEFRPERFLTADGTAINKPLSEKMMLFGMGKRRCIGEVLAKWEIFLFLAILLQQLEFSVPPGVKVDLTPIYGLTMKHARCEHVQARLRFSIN
smiles,measurement,setting,value
CCOC(=O)NNc1ccc(N(CC)CC(C)O)nn1 (stereo not drawn),Potency,[1],inactive
same,Potency,[2],inactive
O=C(O)c1cc(=O)c2ccccc2o1,Potency,[1],inactive
same,Potency,[3],inactive
same,Potency,[2],inactive
Cc1ccc(C(C)C)cc2c(C)ccc1-2,Potency,[3],inactive
C#C[C@]1(OC(C)=O)CC[C@H]2[C@@H]3CCC4=C[C@@H](OC(C)=O)CC[C@@H]4[C@H]3CC[C@@]21C,Potency,[1],inactive
same,Potency,[3],inactive
same,Potency,[2],inactive
C[C@@H](O)[C@H](N)C(=O)O,"activity change, negative = inhibition",[1],12.2% [at 23.6 µM]
same,"activity change, negative = inhibition",[3],1.94% [at 15.8 µM]
same,"activity change, negative = inhibition",[2],16.7% [at 23.6 µM]
Nc1nc2c(ncn2COCCO)c(=O)[nH]1,Potency,[1],inactive
same,Potency,[2],inactive
Nc1ccc(Oc2ccc(Cl)cc2)cc1,Potency,[1],34.8 µM (active)
same,Potency,[2],17.5 µM (active)
CC1(C)[C@@H](O)CC[C@]2(C)[C@H]3C(=O)C=C4[C@@H]5C[C@@](C)(C(=O)O)CC[C@]5(C)CC[C@@]4(C)[C@]3(C)CC[C@@H]12,Potency,[1],inactive
same,Potency,[2],inactive
O=c1[nH]c2ccccc2n1CCCN1CCN(C(c2ccccc2)c2ccccc2)CC1,Potency,[1],inactive
same,Potency,[3],0.379 µM (active)
same,Potency,[2],inactive
Oc1ccccc1O,Potency,[1],inactive
same,Potency,[3],inactive
same,Potency,[2],inactive
[Cl][Pt-2]([Cl])([Cl])[Cl],Potency,[1],35.7 µM (active)
same,Potency,[2],inactive
Cc1ccc(O)c(O)c1,Potency,[3],inactive
Cc1cc(C(C)(C)C)cc(C)c1CC1=NCCN1,Potency,[1],inactive
same,Potency,[2],inactive
Oc1c(I)cc(Cl)c2cccnc12,Potency,[3],inactive
CN1CCCCC1CCN1c2ccccc2Sc2ccc(S(C)=O)cc21 (stereo not drawn),Potency,[1],inactive
same,Potency,[2],inactive
CCCC(=O)OC(C)(C)Cc1ccccc1,Potency,[3],inactive
C1CCC(SSC2CCCCC2)CC1,Potency,[1],25.2 µM (active)
same,Potency,[3],inactive
same,Potency,[2],inactive
C[Si](Cl)(c1ccccc1)c1ccccc1,Potency,[3],inactive
COc1cc(/C=C/c2ccccc2)oc(=O)c1,Potency,[1],2.93 µM (active)
same,Potency,[3],inactive
same,Potency,[2],26.1 µM (active)
CCC(C)[O-].CCC(C)[O-].CCOC(=O)/C=C(/C)[O-].[Al+3],Potency,[3],inactive
Cc1ccc(-c2ccccc2)cc1,Potency,[1],inactive
same,Potency,[2],inactive
CCCC[P+](C)(CCCC)CCCC,Potency,[1],inactive
same,Potency,[2],inactive
Cc1cc(=O)oc2cc(O)cc(O)c12,Potency,[1],25.3 µM (active)
same,Potency,[3],inactive
same,Potency,[2],20.1 µM (active)
Cc1cc(C)c(/C=C2\C(=O)Nc3ccccc32)[nH]1,Potency,[1],1.44 µM (active)
same,Potency,[3],inactive
same,Potency,[2],inactive
CCn1c2ccccc2c2cc([N+](=O)[O-])ccc21,Potency,[1],1.12 µM (active)
same,Potency,[2],inactive
CC(=O)[C@H]1CC[C@H]2[C@@H]3CCC4=CC(=O)CC[C@]4(C)[C@H]3CC[C@]12C,Potency,[1],31.7 µM (active)
same,Potency,[2],inactive
CCCCCCCCCCCC(=O)OCC(C)OC(=O)CCCCC(=O)O (stereo not drawn),Potency,[3],inactive
same,Potency,[2],8.71 µM (active)
OCCN1CCN(CCCN2c3ccccc3Sc3ccc(C(F)(F)F)cc32)CC1,Potency,[3],3.38 µM (active)
Sc1nc2ccccc2s1,Potency,[3],inactive
same,Potency,[2],inactive
COc1cccc(OC)c1C(=O)O,Potency,[3],inactive
same,Potency,[2],inactive
CN(C)CCN1CCN(c2cccc(Cl)c2)C1=O,Potency,[3],inactive
same,Potency,[2],inactive
NC[C@H]1O[C@H](O[C@H]2[C@H](O[C@@H]3O[C@H](CO)[C@@H](O)[C@H]3O)C(O)[C@H](N)C[C@@H]2N)[C@H](N)[C@@H](O)[C@@H]1O (stereo partly drawn),"activity change, negative = inhibition",[3],-0.219% [at 6.97 µM]
CC(C)Cn1cnc2c(N)nc3ccccc3c21,"activity change, negative = inhibition",[3],-8.33% [at 15.8 µM]
same,"activity change, negative = inhibition",[2],54.2% [at 23.6 µM]
CC(C)(C)CC(C)(C)c1ccc(Nc2ccc(C(C)(C)CC(C)(C)C)cc2)cc1,"activity change, negative = inhibition",[3],0.578% [at 6.97 µM]
same,"activity change, negative = inhibition",[2],-20% [at 10.5 µM]
C=CC(C)(CCC=C(C)C)OC=O (stereo not drawn),Potency,[3],inactive
same,Potency,[2],31.7 µM (active)
O=C1C(c2[nH]c3ccc(S(=O)(=O)O)cc3c2O)=Nc2ccc(S(=O)(=O)O)cc21,Potency,[3],inactive
same,Potency,[2],inactive
O=c1c(O)c(-c2ccc(O)cc2O)oc2cc(O)cc(O)c12,Potency,[3],inactive
same,Potency,[2],inactive
CN1CCN2c3ccccc3Cc3ccccc3C2C1 (stereo not drawn),Potency,[2],inactive
O=C1OC2(c3ccc(O)cc3Oc3cc(O)ccc32)c2ccc(N=C=S)cc21,Potency,[3],inactive
same,Potency,[2],inactive
O=C(O)CN(CCN(CC(=O)O)CC(=O)O)CC(=O)O,"activity change, negative = inhibition",[3],-1.4% [at 2.72 µM]
CC(C(=O)O)c1ccc2c(c1)[nH]c1ccc(Cl)cc12 (stereo not drawn),Potency,[3],inactive
same,Potency,[2],inactive
CCOc1ccc2ccccc2c1C(=O)N[C@@H]1C(=O)N2[C@@H]1SC(C)(C)[C@@H]2C(=O)O,Potency,[3],inactive
same,Potency,[2],inactive
Cc1ccc(N/N=c2\c(=O)cc/c(=N\Nc3ccc(S(=O)(=O)O)cc3)c2=O)c(C)c1,Potency,[3],inactive
same,Potency,[2],inactive
CC(C)(C)C1CCC(=O)CC1,Potency,[3],inactive
same,Potency,[2],inactive
CCCCCCC1CCCC(=O)O1 (stereo not drawn),Potency,[3],inactive
same,Potency,[2],inactive
CC1(C)CC(O)CC(C)(C)N1,Potency,[3],inactive
same,Potency,[2],inactive
C=Cc1ccccc1C=C,Potency,[3],inactive
same,Potency,[2],inactive
CC(C)(c1cc(Br)c(OCC(Br)CBr)c(Br)c1)c1cc(Br)c(OCC(Br)CBr)c(Br)c1 (stereo not drawn),Potency,[3],inactive
same,Potency,[2],inactive
O=C1NC(=O)[C@@H]2CC=CC[C@H]12,Potency,[3],inactive
CCC(C)(CCC(C)C)C(=O)[O][Sn]([CH3])([CH3])[O]C(=O)C(C)(CC)CCC(C)C (stereo not drawn),Potency,[3],inactive
same,Potency,[2],inactive
CCCCOC(=O)CO,Potency,[3],inactive
same,Potency,[2],inactive
CC1=CCC(=C(C)C)CC1,Potency,[3],inactive
same,Potency,[2],20 µM (active)
CCO[Si](OCC)(OCC)OCC,Potency,[3],inactive
same,Potency,[2],inactive
O=[N+]([O-])c1ccc(F)c(Cl)c1,Potency,[3],inactive
same,Potency,[2],inactive
COCCOc1cc2cc(C(=O)NC3CCN(C(C)C)CC3)n(CC(=O)Nc3ccc(Cl)cn3)c2cn1,Potency,[3],inactive
same,Potency,[2],inactive
